Data published in the supplement of paper PMC7156485.
Where “and” joins values, the source holds several entries; their conditions need not be identical. Equal values may be shown once. ± gives the standard deviation of the averaged measurements.

Experiments:
Conditions in all cases: concentration: 10 µM; 24 h
[1] = test system: HCC1569; experiment: cell number relative to DMSO (% of DMSO); higher = more cells (less growth inhibition / toxicity)
Outline: (§1)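 HCC1569 and TDF cells were seeded at 800 per well in 384-well plates in RPMI with 10% FBS and treated with compounds at 10 µM for 24 h at 37 °C, in triplicate. After fixation in 3.7% formaldehyde, cells were stained with a rabbit anti-H1.0 antibody, an AlexaFluor 647 secondary and DAPI, and six fields per well were imaged at ×10. H1.0 nuclear intensity or cell number is given as percent of the plate control, using the median of replicates, with HCC1569 values smoothed for positional effects.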

[2] = test system: TDF; experiment: as above
Outline: as §1

[3] = test system: TDF; experiment: H1.0 immunofluorescence intensity relative to DMSO (% of DMSO); higher = stronger H1.0 induction, active = 120 or more
Outline: as §1

[4] = test system: HCC1569; experiment: H1.0 immunofluorescence intensity relative to DMSO (% of DMSO); higher = stronger H1.0 induction, active = 140 or more
Outline: as §1
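Wherever H1.0 immunofluorescence intensity relative to DMSO is given: TDF is a line of transformed human dermal fibroblasts of mesenchymal origin.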
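Wherever cell number relative to DMSO is given: TDF denotes transformed human dermal fibroblasts of mesenchymal origin.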

Row | SMILES | cell number [1] | cell number [2] | H1.0 immunofluorescence intensity [3] | H1.0 immunofluorescence intensity [4]
1 | CC1CCC2(NC1)OC1CC3C4CCC5CC(O)CCC5(C)C4CCC3(C)C1C2C (stereo unspecified) [Tomatidine] | 104 | 102 | 99.2 (inactive) | 83.5 (inactive)
2 | CN1CC[C@@]2(C)c3cc(OC(=O)Nc4ccccc4)ccc3N(C)[C@@H]12 | 103 | 90.6 | 106 (inactive) | 102 (inactive)
3 | Cc1cc(O)c2c(=O)c3c(O)cc(O)c4c5c(O)cc(O)c6c(=O)c7c(O)cc(C)c8c1c2c(c34)c(c78)c65 [Hypericin] | 103 ± 2.1 | 100 ± 2.6 | 96.3 (inactive) | 94.4 (inactive)
4 | CC(O)=C(C#N)C(=O)Nc1cc(Br)ccc1Br | 100 and 108 | 99.5 and 103 | 99 (inactive) and 97.5 (inactive) | 111 (inactive) and 98.6 (inactive)
5 | CC1OC(C[N+](C)(C)C)CC1O.[Cl-] (racemic) | 102 | 101 | 96.4 (inactive) | 92 (inactive)
6 | Cl.c1ccc2sc(C3(N4CCCCC4)CCCCC3)cc2c1 [BTCP hydrochloride] | 100 | 106 | 88.2 (inactive) | 96.6 (inactive)
7 | N#CC(C#N)=Cc1ccc(O)c(O)c1 [Tyrphostin 23] | 92.8 | 93.1 | 94.4 (inactive) | 102 (inactive)
8 | CC1OC(OC2CC(O)C3(CO)C4C(O)CC5(C)C(C6COC(=O)C6)CCC5(O)C4CCC3(O)C2)C(O)C(O)C1O (stereo unspecified) [Dihydroouabain] | 61.7 | 43.7 | 104 (inactive) | 82.2 (inactive)
9 | CC(O)(CS(=O)(=O)c1ccc(F)cc1)C(=O)Nc1ccc(C#N)c(C(F)(F)F)c1 (stereo unspecified) [Bicalutamide] | 99.1 | 104 | 94.6 (inactive) | 98.8 (inactive)
10 | NC(=O)c1cc(N2CC2)c([N+](=O)[O-])cc1[N+](=O)[O-] | 96.1 | 94 | 89.4 (inactive) | 91.7 (inactive)
11 | C[Se]CC(N)C(=O)O.Cl (stereo unspecified) [Se-(methyl)selenocysteine hydrochloride] | 99.6 | 90.3 | 99 (inactive) | 98.1 (inactive)
12 | CCN(C)C(=O)Oc1cccc([C@H](C)N(C)C)c1.O=C(O)C(O)C(O)C(=O)O | 98.4 | 98.9 | 106 (inactive) | 96.1 (inactive)
13 | CN1CC(CO)CC2c3cccc4[nH]cc(c34)CC21 (stereo unspecified) [9,10-Dihydrolysergol] | 96.5 | 98.2 | 102 (inactive) | 92.7 (inactive)
14 | c1ccc2c(c1)[nH]c1cnccc12 [Norharmane] | 100 | 106 | 97.6 (inactive) | 92 (inactive)
15 | CCc1c(C(=O)OC)ncc2[nH]c3cc(OC)c(OC)cc3c12 [Methyl 6,7-dimethoxy-4-ethyl-beta-carboline-3-carboxylate] | 95.8 | 99.5 | 88.1 (inactive) | 130 (inactive)
16 | CCCCCCC(C)(C)c1ccc(C2CC(O)CCC2CCCO)c(O)c1 (stereo unspecified) | 99.3 | 109 | 91.7 (inactive) | 93 (inactive)
17 | CCCCCC=CCC=CCC=CCC=CCCCC(=O)NCCc1ccc(O)c(O)c1 [Arachidonyl dopamine] | 87.9 | 91.8 | 94.9 (inactive) | 124 (inactive)
18 | Cc1o[nH]c(=O)c1CC(N)C(=O)O (racemic) | 103 | 101 | 96.3 (inactive) | 87.9 (inactive)
19 | C=C(C)C1C2OC(=O)C1C1(O)CC3OC34C(=O)OC2C14C (stereo unspecified) [Picrotoxinin] | 105 | 105 | 95.4 (inactive) | 90.9 (inactive)
20 | O=C1CCCC2C3CCCN4CCCC(CN12)C34 (stereo unspecified) [Matrine] | 100 | 94.7 | 99.3 (inactive) | 94.6 (inactive)
21 | CNC(=O)Oc1ccc2c(c1)C1(C)CCN(C)C1N2C (single isomer, unassigned; (-)) [(-)-Physostigmine] | 98.8 | 118 | 96.7 (inactive) | 94.3 (inactive)
22 | CC1(C)CCCC(C)(C)N1[O] | 99.1 | 96.8 | 100 (inactive) | 99.1 (inactive)
23 | COc1cc2c(cc1OC)C(C)NCC2 (stereo unspecified) [Salsolodine] | 105 | 97.2 | 88.7 (inactive) | 86.3 (inactive)
24 | Br.CCCN(CCC)C1CCc2cccc(O)c2C1 (stereo not drawn) [R-(+)-8-Hydroxy-DPAT hydrobromide] | 99.2 | 90.1 | 105 (inactive) | 96.5 (inactive)
